Results from PubChem BioAssay AID1159580 (chemical genetic matrix, 2015).
Screen size: about 5,500 compounds; about 2,000 (36%) were called active. About 18% were inconclusive and are not listed. Rule as the data show it: active = normalized growth mostly below about 0.91 (no sharp cut-off); inconclusive = no clear call, values can overlap the other calls; inactive = mostly above about 0.92. Some of the results follow.

Assay: chemical genetic growth profiling, strain panel (AID 1159580);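 also: tested at 20 µM; growth read once vehicle control cultures reached saturation at 30 °C; 1 = growth at the plate median or of vehicle wells; lower values mean less growth of the strain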
Details: growth OD

Measured: normalized growth

c1ccc2c(c1)[nH]c1cnccc12
inactive: S. cerevisiae deletion strains, locus YJR066W, strain TOR1, active compounds read low 0.956 | S. cerevisiae deletion strains, locus YKL009W, strain mrt4, active compounds read low 1.01 | S. cerevisiae deletion strains, locus YKL068W, active compounds read low 0.975 | S. cerevisiae deletion strains, locus YKL085W, strain MDH1 (second series), active compounds read low 0.98 | S. cerevisiae deletion strains, locus YKL085W, strain MDH1, active compounds read low 0.98 | S. cerevisiae deletion strains, locus YKL160W, strain elf1, active compounds read low 1.01 | S. cerevisiae deletion strains, locus YKL190W, strain CNB1, active compounds read low 0.993 | S. cerevisiae deletion strains, locus YKR001C, strain vps1, active compounds read low 0.962 | S. cerevisiae deletion strains, locus YKR026C, strain gcn3, active compounds read low 0.986 | S. cerevisiae deletion strains, locus YKR091W, strain srl3, active compounds read low 1 | S. cerevisiae deletion strains, locus YLL001W, strain dnm1, active compounds read low 1 | S. cerevisiae deletion strains, locus YLL026W, active compounds read low 0.996 | S. cerevisiae deletion strains, locus YLL041C, strain sdh2, active compounds read low 1 | S. cerevisiae deletion strains, locus YLR027C, strain aat2, active compounds read low 1.01 | S. cerevisiae deletion strains, locus YLR039C, strain RIC1, active compounds read low 0.893 | S. cerevisiae deletion strains, locus YLR058C, strain SHM2, active compounds read low 1.01 | S. cerevisiae deletion strains, locus YLR102C, strain apc9, active compounds read low 0.972 | S. cerevisiae deletion strains, locus YLR113W, strain HOG1, active compounds read low 1.03 | S. cerevisiae deletion strains, locus YLR221C, strain rsa3, active compounds read low 1 | S. cerevisiae deletion strains, locus YLR258W, strain gsy2, active compounds read low 0.998 | S. cerevisiae deletion strains, locus YLR262C, strain YPT6 (second series), active compounds read low 0.948 | S. cerevisiae deletion strains, locus YLR262C, strain YPT6, active compounds read low 0.947 | S. cerevisiae deletion strains, locus YLR268W, strain sec22, active compounds read low 0.952 | S. cerevisiae deletion strains, locus YLR320W, strain mms22, active compounds read low 0.994 | S. cerevisiae deletion strains, locus YLR330W, strain CHS5, active compounds read low 0.976 | S. cerevisiae deletion strains, locus YLR342W, strain FKS1 (second series), active compounds read low 1.02 | S. cerevisiae deletion strains, locus YLR342W, strain FKS1, active compounds read low 1 | S. cerevisiae deletion strains, locus YLR357W, strain rsc2, active compounds read low 0.99 | S. cerevisiae deletion strains, locus YLR370C, strain arc18, active compounds read low 1 | S. cerevisiae deletion strains, locus YLR371W, strain rom2, active compounds read low 0.983 | S. cerevisiae deletion strains, locus YLR384C, strain iki3, active compounds read low 0.992 | S. cerevisiae deletion strains, locus YLR418C, strain cdc73, active compounds read low 1.02 | S. cerevisiae deletion strains, locus YML016C, strain PPZ1, active compounds read low 0.991 | S. cerevisiae deletion strains, locus YML032C, strain rad52, active compounds read low 1.02 | S. cerevisiae deletion strains, locus YML120C, strain ndi1, active compounds read low 1 | S. cerevisiae deletion strains, locus YML124C, strain tub3, active compounds read low 0.987 | S. cerevisiae deletion strains, locus YMR058W, strain fet3, active compounds read low 0.996 | S. cerevisiae deletion strains, locus YMR078C, strain ctf18, active compounds read low 0.956 | S. cerevisiae deletion strains, locus YMR125W, strain sto1, active compounds read low 0.996 | S. cerevisiae deletion strains, locus YMR129W, active compounds read low 1.01 | S. cerevisiae deletion strains, locus YMR205C, strain PFK2, active compounds read low 0.977 | S. cerevisiae deletion strains, locus YMR223W, strain ubp8, active compounds read low 1 | S. cerevisiae deletion strains, locus YMR231W, strain pep5, active compounds read low 0.994 | S. cerevisiae deletion strains, locus YMR263W, strain SAP30, active compounds read low 0.982 | S. cerevisiae deletion strains, locus YMR307W, strain GAS1, active compounds read low 1.23 | S. cerevisiae deletion strains, locus YNL067W, strain RPL9B, active compounds read low 0.986 | S. cerevisiae deletion strains, locus YNL071W, strain lat1, active compounds read low 1.01 | S. cerevisiae deletion strains, locus YNL153C, strain GIM3, active compounds read low 0.971 | S. cerevisiae deletion strains, locus YNL183C, strain NPR1, active compounds read low 0.965 | S. cerevisiae deletion strains, locus YNL209W, strain ssb2, active compounds read low 1.01 | S. cerevisiae deletion strains, locus YNL233W, strain BNI4, active compounds read low 0.984 | S. cerevisiae deletion strains, locus YNL248C, strain rpa49, active compounds read low 1.01 | S. cerevisiae deletion strains, locus YNL250W, strain rad50, active compounds read low 0.941 | S. cerevisiae deletion strains, locus YNL271C, strain bni1, active compounds read low 0.985 | S. cerevisiae deletion strains, locus YNL298W, strain CLA4, active compounds read low 0.984 | S. cerevisiae deletion strains, locus YNL307C, strain MCK1, active compounds read low 0.976 | S. cerevisiae deletion strains, locus YNL322C, strain KRE1 (second series), active compounds read low 1 | S. cerevisiae deletion strains, locus YNR049C, strain mso1, active compounds read low 1.01 | S. cerevisiae deletion strains, locus YNR052C, strain pop2, active compounds read low 0.997 | S. cerevisiae deletion strains, locus YOL012C, strain htz1 0.866 | S. cerevisiae deletion strains, locus YOL147C, strain pex11, active compounds read low 0.988 | S. cerevisiae deletion strains, locus YOR001W, strain rrp6, active compounds read low 0.996 | S. cerevisiae deletion strains, locus YOR061W, strain CKA2, active compounds read low 1.01 | S. cerevisiae deletion strains, locus YOR069W, strain VPS5, active compounds read low 0.998 | S. cerevisiae deletion strains, locus YOR070C, strain gyp1, active compounds read low 1.01 | S. cerevisiae deletion strains, locus YOR080W, strain dia2, active compounds read low 0.986 | S. cerevisiae deletion strains, locus YOR083W, strain WHI5, active compounds read low 1 | S. cerevisiae deletion strains, locus YOR106W, strain vam3, active compounds read low 1 | S. cerevisiae deletion strains, locus YOR136W, strain idh2, active compounds read low 0.974 | S. cerevisiae deletion strains, locus YOR144C, strain elg1, active compounds read low 0.99 | S. cerevisiae deletion strains, locus YOR184W, strain ser1, active compounds read low 0.995 | S. cerevisiae deletion strains, locus YOR231W, strain MKK1, active compounds read low 1.03 | S. cerevisiae deletion strains, locus YOR265W, strain rbl2, active compounds read low 0.994 | S. cerevisiae deletion strains, locus YOR270C, strain vph1, active compounds read low 1 | S. cerevisiae deletion strains, locus YOR290C, strain snf2, active compounds read low 1.03 | S. cerevisiae deletion strains, locus YOR316C, strain cot1, active compounds read low 0.988 | S. cerevisiae deletion strains, locus YPL051W, strain arl3, active compounds read low 1 | S. cerevisiae deletion strains, locus YPL055C, strain LGE1, active compounds read low 0.991 | S. cerevisiae deletion strains, locus YPL078C, strain atp4, active compounds read low 1 | S. cerevisiae deletion strains, locus YPL106C, strain sse1, active compounds read low 0.983 | S. cerevisiae deletion strains, locus YPL240C, strain hsp82, active compounds read low 1.02 | S. cerevisiae deletion strains, locus YPL241C, strain CIN2, active compounds read low 1.01 | S. cerevisiae deletion strains, locus YPL256C, strain CLN2, active compounds read low 1.02 | S. cerevisiae deletion strains, locus YPR119W, strain clb2, active compounds read low 0.979 | S. cerevisiae deletion strains, locus YPR141C, strain kar3, active compounds read low 0.984 | S. cerevisiae deletion strains, locus YPR163C, strain tif3, active compounds read low 0.985 | S. cerevisiae deletion strains, locus YPR167C, strain met16, active compounds read low 0.986 | S. cerevisiae deletion strains, strain wtn01, active compounds read low 0.95 | S. cerevisiae strains, strain wild type, active compounds read low 0.999
